# HepG2 tox: qHTS for Inhibitors of TGF-b: Cytotox Counterscreen. HepG2 CAGA-GFP viability, ATP luminescence, 18 h. 0.76% of 410,000 active. AID 588856, 2011. Potency, µM (doses to about 46.1 µM), inactives show at the highest dose activity change, negative = cytotoxicity, hits mostly cytotoxic
#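 CellTiter-Glo luminescence gave cytotoxicity after 18 hours at 37 degrees C. The cells were HepG2 CAGA-GFP in 1% FBS DMEM, stimulated with 500 pg/mL TGF-beta after compound addition. %Activity was normalised to no-cell wells (complete cell-killing) and DMSO (no toxicity), and curves were fitted and classified.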
# TGFb SMAD3 inh: qHTS for Inhibitors of TGF-b. 1.2% of 410,000 active. AID 588855, 2011. HepG2 CAGA-GFP TGF-b/SMAD3 reporter, GFP fluorescence, 18 h; TGF-beta stimulated, 500 pg/mL final. Potency, µM (highest dose often 46.1 µM), without a hit: at the highest dose activity, negative = inhibition, usual class: inhibitors; also: % is scaled to controls: 0 for no effect and ±100 for the full control effect; nearly all actives have a fitted effect of over 65% in size
#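 Read-out: total well GFP (ex488/em500-530) summed from mean per-cell fluorescence. Cells: HEPG2 CAGA-GFP, 1% FBS DMEM, 18 h at 37 degrees C with 500 pg/mL final TGF-beta. Unstimulated wells served as the full-inhibition control; stimulated DMSO wells = 0%.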
# HT1080 IDH1KD tx: qHTS for induction of synthetic lethality in tumor cells producing 2HG: qHTS for the HT-1080-IDH1KD cell line. HT-1080 IDH1 knockdown viability, ATP luminescence, 48 h. Potency, µM (series often up to 46.1 µM), for the others: top-dose activity, negative = toxicity, actives largely listed as cytotoxic. 2% of 360,000 active;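 also: 0% = DMSO wells and -100% = cell-free medium wells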
#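 Luminescent ATP read-out (CellTiter-Glo, 10 min at room temperature) after 48 h compound exposure at 37 °C gave viability of IDH1-knockdown HT-1080 cells. Activity was normalised to DMSO and cell-free wells, then fitted as concentration-response curves.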
# ATXN2 expr inh: Primary qHTS for Inhibitors of ATXN expression; HEK-293 ATXN2-luciferase reporter, luminescence, 24 h; Potency, µM (titrated, usually from 57 µM), for inactives: at the highest dose activity change, negative = inhibition, most hits filed as inhibitors; 0.72% of 360,000 active; also: % is scaled to controls: 0 for no effect and ±100 for the full control effect; nearly all actives have a fitted effect of over 55% in size
#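 qHTS (up to 57 uM final) was run with 24 h compound exposure of reporter cells at 37 °C. Each well was multiplexed: SteadyGlo luminescence measured ATXN2-luciferase expression after a fluorogenic Gly-Phe-AFC viability readout (25 uM final).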
# HT1080NT lethal: qHTS for induction of synthetic lethality in tumor cells producing 2HG: qHTS for the HT-1080-NT fibrosarcoma cell line; HT-1080-NT fibrosarcoma viability, CellTiter-Glo ATP luminescence, 48 h; Potency, µM (highest dose often 46.1 µM), for the others: at the top dose activity, negative = less viability, usual class: cytotoxic; 1.6% of 360,000 active;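 also: NT is the 2HG producing partner of a matched IDH1 knockdown line; 0% = DMSO-treated cells and -100% = media-only wells without cells; nearly all actives have a fitted effect of over 55% in size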
#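 Read-out is CellTiter-Glo luminescence after 10 minutes at room temperature, following 48 hours' compound treatment of HT-1080-NT cells (750 cells/well, RPMI, 5% FBS, 37 degrees C).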
# S2 tox: Viability Counterscreen for Primary qHTS for Inhibitors of ATXN expression; S2 cells (HEK-293 line with an ATXN2-luciferase reporter) viability, CellTiter-Fluor protease fluorescence, 24 h; Potency, µM (titrated, usually from 56.7 µM), hits mostly cytotoxic; 0.49% of 400,000 active; AID 651635, 2014; also: nearly all actives have a fitted effect of over 40% in size
# Active calls of the source: *; i = inactive; ? = inconclusive; · = no result given; [ ] = dose if it differs, or a comment. This is a sample that favours compounds with a hit; in the whole collection about 3.9% have one here. Calls follow the shape of the dose curve; as a rule, active = well fitted curve in the direction sought with a large enough effect; inconclusive = small, poorly fitted or top-dose-only effect, or another doubt; inactive = no such curve, though single readings can be large; an effect the other way counts as inactive or inconclusive. Potency is read from the fitted curve at half-maximal effect.
SMILES,HepG2 tox,TGFb SMAD3 inh,HT1080 IDH1KD tx,ATXN2 expr inh,HT1080NT lethal,S2 tox
Cc1ccc2c(c1)C=CC(C#N)N2C(=O)Oc1ccccc1 (stereo not given),8%,-2%,0%,·,2%,i
O=C(C[n+]1cccc2cccc(O)c21)c1ccc(F)cc1,-48%,-27%,·,·,·,·
Cc1cc(C)c(Cn2c(C)c(CNCCCc3ccccc3)c(C(=O)O)c2C)c(C)c1,-3%,21%,·,1%,·,?
OC(CN1c2ccccc2Sc2ccccc21)Cn1nnc2ccccc21 (stereo not given),18µM*,0%,?,-11%,-16%,?
CCOC(=O)C1(C)CCCCCN1C(=O)/C=C/c1ccccc1 (stereo not given),1µM*,17%,19%,-7%,23%,i
Cc1ccc(NC(=O)c2c(C)oc3ccc(O)c(CN(C)Cc4ccccc4)c23)c(C)c1,-22%,·,·,·,·,·
Cc1ccc(Sc2c(C)nn(C(=O)c3ccc(Br)cc3)c2C)cc1,-27%,-14%,·,13%,·,i
O=C(c1ccccc1)c1c[nH]cc1-c1ccccc1,-3%,10%,-15%,2%,4%,i
Cc1ccc(-c2nnc(Nc3ccc(CC(N)=O)cc3)c3ccccc23)cc1,-47%,13µM*,-25%,-3%,2%,i
O=C(C[n+]1ccccc1)NNc1ccccc1,-12%,?,4.6µM*,?,2.6µM*,?
CCOC(=O)c1cc(-c2ccccc2)n(CCC(=O)Nc2ccc(Cl)c(C(F)(F)F)c2)c1C,11µM*,3.5µM*,·,·,·,·
c1ccc(-c2ccc(OCCCNC3CCCC3)cc2)cc1,-56%,?,18µM*,-8%[11.3 µM],15µM*,i
Cc1ccc(Nc2nc(-c3sc(C)nc3C)cs2)cc1,-42%,?,1.8µM*,·,1.5µM*,·
Oc1ccc(CN2CCN(Cc3ccccc3)CC2)c2cccnc12,-55%,?,-17%,-16%,?,i
C[C@H](O)[C@@H]1CN2CCc3c([nH]c4ccc(-c5ccc6c(c5)OCO6)cc34)[C@@H]2C[C@@H]1N(C)C(=O)Nc1ccc(F)cc1,13µM*,?,21µM*,?,?,32µM*
CCCCCCCCCC(=O)N[C@@H](Cc1c[nH]c2ccccc12)C(=O)N[C@H](CC(N)=O)C(=O)N[C@@H](CC(=O)O)C(=O)N[C@@H]1C(=O)NCC(=O)N[C@@H](CCCN)C(=O)N[C@@H](CC(=O)O)C(=O)N[C@H](C)C(=O)N[C@@H](CC(=O)O)C(=O)NCC(=O)N[C@H](CO)C(=O)N[C@@H]([C@@H](C)CC(=O)O)C(=O)N[C@@H](CC(=O)c2ccccc2N)C(=O)O[C@@H]1C,·,·,·,5%,·,·
CCC1CCCCN1C(=O)CSc1nc(-c2ccc(OC)cc2)cc(C(F)(F)F)n1 (stereo not given),-34%,?,·,?,·,?
COc1ccc(CN(CCC(c2ccccc2)c2ccc(OC(C)C)cc2)C(=O)CCl)cc1OC (stereo not given),10µM*,?,1.6µM*,?,1.5µM*,·
CCCCCCSc1ccc(-c2nc3ccc(C)cn3c2NCCCC)cc1OC,·,·,?,0%,21µM*,28µM*
COc1ccc(N2CCN(CCCNC(=O)C3COc4ccc(OC)cc4C3)CC2)cc1 (stereo not given),-19%,-19%,·,-20%,·,i
O=C(Nc1ccc(Nc2ccccc2)cc1)c1ccccc1F,-12%,-6%,-19%,22%,-15%,i
O=[N+]([O-])c1ccc(/C=N/NC(=S)Nc2ccccc2F)o1,27%,5%,15%,-14%,29%,i
Cc1ccc(S(=O)(=O)c2cn(C)c3cc(N4CCN(C)CC4)c(F)cc3c2=O)c(C)c1,-24%,-3%,?,?,21µM*,i
Cc1ccc2c(c1)CN(C(=O)CC(c1ccccc1)c1ccco1)CC(C)O2 (stereo not given),·,·,·,·,·,i
COc1ccc(NS(=O)(=O)c2ccc(-c3cnc(C4CC4)o3)cc2)cc1Cl,-91%,?,·,?,·,i
SMILES,HepG2 tox,TGFb SMAD3 inh,HT1080 IDH1KD tx,ATXN2 expr inh,HT1080NT lethal,S2 tox
CCOc1cccc(CN2CCC(n3cc(C(=O)N4CCCCC4)nn3)CC2)c1O,·,·,·,·,·,i
FC(F)(F)c1cc(Nc2ccccc2)nc(-c2ccccn2)n1,-7%,-20%,15%,?,7%,i
COc1ccc(CNCCC(c2ccc(F)cc2)c2ccc(OC)cc2)cc1 (stereo not given),-97%,?,21µM*,-14%,21µM*,i
CC/C(C)=N\Nc1nc(-c2cc3cc(OC)ccc3oc2=O)cs1,-35%,-1%,15µM*,-13%,?,i
O=C(c1ccc(N2CCCC2)c([N+](=O)[O-])c1)N1CCN(CCO)CC1,7.9µM*,-3%,10%,-3%,5%,i
CCNc1nc(C)c2cc(Br)c(=O)n(CC)c2n1,2%,31%,2.1µM*,-2%,2.9µM*,i
Cc1cccc2cc(CN(C(=O)c3ccc(C(F)(F)F)cc3)C3CC3)c(N3CCC(O)CC3)nc12,·,·,·,·,·,i
CC(C)OC(=O)C1=CN(C(=O)c2ccc(F)c(F)c2)CC(C)(C)c2c1[nH]c1ccccc21,·,·,·,6%,·,·
NC(=O)c1cccc(Nc2nc(C(N)CCc3ccccc3)cs2)n1 (stereo not given),-38%,5%,?,-9%,?,i
CCCCCCNC(=O)c1cn(CC)c2cc(N3CCN(C)CC3)c(F)cc2c1=O,13µM*,?,?,?,16µM*,?
N=C1S/C(=C\c2ccc(-c3cccc(Cl)c3)o2)C(=O)N1c1nccs1,2%,?,?,3.5µM*,-20%,5.6µM*
O=c1oc2ccccc2cc1-c1csc(Cc2nc(-c3ccc(Br)cc3)cs2)n1,-14%,19%,3%,-18%,14%,?
COc1ccc2c(Sc3ccccc3)c(C(=O)N3CCC(C)CC3)[nH]c2c1,-115%,14µM*,·,?,·,·
Cc1cccc(N2CCN(C(=O)C3CCN(S(=O)(=O)Cc4ccccc4)CC3)CC2)c1C,18µM*,?,·,10%,·,i
N=C(N)N=Nc1c(O)[nH]c2ccc(Br)cc12,-12%,-8%,-7%,-19%,-27%,i
